Out of some 16,000 compounds screened, about 5,100 (32%) were called active. Inconclusive results (about 25%) are left out. The list shows a part of the results. Values without a mark were called inactive. Calls follow the shape of the dose curve; as a rule, active = well fitted curve in the direction sought with a large enough effect; inconclusive = small, poorly fitted or top-dose-only effect, or effect the other way; inactive = no such curve, though single readings can be large or run the other way.
What follows are compounds tested against Cytochrome P450 3A4 (Homo sapiens) (UniProt P08684) (assay: Cytochrome panel assay with activity outcomes). Conditions: recombinant CYP, pro-luciferin dealkylation, luminescence, p450-cyp3a4; series mostly up to 57.1 µM; activity, negative = inhibition: at the top concentration.
Chain of Cytochrome P450 3A4 (Homo sapiens) (P08684 whole entry, looked up): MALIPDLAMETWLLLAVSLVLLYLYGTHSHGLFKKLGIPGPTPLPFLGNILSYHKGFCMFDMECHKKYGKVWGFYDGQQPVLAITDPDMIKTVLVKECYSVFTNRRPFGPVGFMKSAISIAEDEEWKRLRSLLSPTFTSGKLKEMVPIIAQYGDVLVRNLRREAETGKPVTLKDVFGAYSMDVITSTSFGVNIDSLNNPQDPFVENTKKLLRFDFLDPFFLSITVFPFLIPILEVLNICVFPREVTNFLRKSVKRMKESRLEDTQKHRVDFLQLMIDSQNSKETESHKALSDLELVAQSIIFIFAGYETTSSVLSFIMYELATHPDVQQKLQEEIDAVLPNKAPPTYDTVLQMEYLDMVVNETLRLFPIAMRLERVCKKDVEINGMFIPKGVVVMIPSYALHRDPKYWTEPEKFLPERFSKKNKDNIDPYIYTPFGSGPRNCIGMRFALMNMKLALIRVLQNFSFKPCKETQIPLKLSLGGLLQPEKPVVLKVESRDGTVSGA
Compound `CCN1CCN(C(=O)N[C@H](C(=O)N[C@@H]2C(=O)N3[C@@H]2SC(C)(C)[C@@H]3C(=O)O)c2ccccc2)C(=O)C1=O` has an activity, negative = inhibition of -6.91% [at 25.6 µM]. For `O=C(CCCn1c(=S)[nH]c2cc3c(cc2c1=O)OCO3)N1CCN(c2ccccc2)CC1`, the AC50 was 0.447 µM (active). With `CCCCn1c(SCC(=O)N2CCCC2)nc2c1c(=O)n(C)c(=O)n2C` the AC50 was 17.8 µM (active). In the case of `CCN1C(=O)/C(=C2\SC(N3CCCCC3)=NC2=O)c2ccccc21`, the AC50 is reported as 14.1 µM (active). For `CCS(=O)(=O)N1CCCC(C(=O)NCCCOC(C)C)C1` (stereo not drawn), the “activity, negative = inhibition” value was -3.86%. With `O=C(O)c1cc(=O)c2ccc(Cl)cc2[nH]1` the “activity, negative = inhibition” value was -8.53%. With `Cc1ncn(-c2ccccc2O)c1C` the “activity, negative = inhibition” value was -10.7% [at 11.4 µM]. With `CCOC(=O)C1CCCN(C(=O)c2cc3nc(-c4ccc5c(c4)OCO5)cc(C(F)(F)F)n3n2)C1` (stereo not drawn) the AC50 was 3.98 µM (active). Compound `O=C(O)CNc1ccc(C(=O)O)cc1` has an activity, negative = inhibition of -7.89% [at 11.4 µM]. `COCCn1c(=O)c(-c2cccc(C#N)c2)nc2cnc(N3CCN(C)CC3)nc21` was tested, and the “activity, negative = inhibition” value was 10.2%. With `COc1ccccc1-c1c(C)oc2c(CN3CCN(CCO)CC3)c(O)ccc2c1=O` the “activity, negative = inhibition” value was 3.63%. `O=C1C(Cc2ccccc2)C(c2ccccc2)N1c1ccccc1` (stereo not drawn) was tested, and the “activity, negative = inhibition” value was -10.8%. In the case of `COc1ccc(-c2nn(-c3ccccc3)cc2/C=N/NC(=O)c2ccc3c(c2)OCO3)cc1`, the AC50 is reported as 5.01 µM (active). For `c1ccc2c(CC3NCCN3)cccc2c1`, the “activity, negative = inhibition” value was -5.75% [at 11.4 µM]. For `COc1ccc2nc(NCN3C(=O)c4ccccc4C3=O)sc2c1`, the activity, negative = inhibition was -27.9% [at 11.4 µM]. `CCNc1ncc2nc(C)c(=O)n(C[C@H]3CCCO3)c2n1` was tested, and the “activity, negative = inhibition” value was -10.9%. For `CCCOc1ccc(Cn2c(C)nc([N+](=O)[O-])c2SCC(O)COC)cc1[N+](=O)[O-]` (stereo not drawn), the AC50 was 14.1 µM (active). In the case of `C[C@@H]1C(=O)N(C)C(=O)c2nc[nH]c21`, the “activity, negative = inhibition” value is reported as -3.89%. `Cn1nnnc1SCc1ccccc1[N+](=O)[O-]` was tested, and the activity, negative = inhibition was 3.46% [at 2.29 µM]. For `Cc1cc(OC(=O)c2ccc(Cl)cc2Cl)nc(C)n1`, the “activity, negative = inhibition” value was -8.46%. In the case of `COc1cccc(Nc2nc(-c3ccc(O)cc3)cs2)c1`, the AC50 is reported as 7.08 µM (active). In the case of `O=c1c2c(nc3c(-c4ccccc4)c[nH]n13)CCC2`, the “activity, negative = inhibition” value is reported as -13.1%. For `CN(C)Cc1cc(C(C)(C)C)ccc1-c1ccc(C(C)(C)C)cc1CN(C)C`, the activity, negative = inhibition was 5.04% [at 11.4 µM]. In the case of `COCC(=O)N1CCC2(CC1)CN(C(=O)Nc1cccc(F)c1)C2`, the “activity, negative = inhibition” value is reported as -6.8%. With `Cc1ccc(OCC(=O)NNC(=O)CCC(=O)NCc2ccccc2)cc1` the “activity, negative = inhibition” value was -28.6%. `CCOCCCN1C(=O)CN(C2CCCCC2)C(=O)C1c1ccc(OCC)c(OC)c1` (stereo not drawn) was tested, and the AC50 was 12.6 µM (active). For `O=C(Nc1cccc(OC(=O)c2cccnc2)c1)c1cccnc1`, the activity, negative = inhibition was -4.22% [at 2.29 µM]. With `CCOc1cc(/C=N/NC(=O)CNc2cccc(C)c2)ccc1OC(=O)c1ccccc1` the “activity, negative = inhibition” value was 23.3%. `Cc1cccc(C)c1OC[C@H](C)N` was tested, and the “activity, negative = inhibition” value was -12.4% [at 25.6 µM]. `Cc1cccc(CNc2ncncc2-c2cccnc2)c1` was tested, and the AC50 was 0.631 µM (active). For `Cc1ccc(S(=O)(=O)N(Cc2ccccc2)c2ccccc2C(=O)NCc2ccco2)cc1`, the AC50 was 2.51 µM (active). For `O=C(NCCc1ccc(Cl)cc1)C1CCN(S(=O)(=O)N2CCC3(CC2)OCCO3)CC1`, the AC50 was 3.55 µM (active). For `CC(C)N(CC(=O)O)CC(=O)O`, the activity, negative = inhibition was -7.3% [at 11.4 µM]. In the case of `O=C(c1ccncc1)N1CCC2(CCCN(Cc3ccccc3)C2)CC1`, the AC50 is reported as 10 µM (active). `Cc1ccccc1-c1cc(N(C)Cc2ccco2)ncn1` was tested, and the “activity, negative = inhibition” value was 21.2%. `CN1CCN(c2ncc3nc(-c4cccc(C#N)c4)c(=O)n(Cc4ccc(F)cc4)c3n2)CC1` was tested, and the AC50 was 20 µM (active). `Cc1ccc2nc(Nc3nc(-c4ccccc4)cc(=O)[nH]3)nc(C)c2c1` was tested, and the AC50 was 2.51 µM (active). With `C=CCSc1nnc(-c2cc3c(C(F)(F)F)nn(C)c3s2)n1C` the AC50 was 8.91 µM (active). With `CN1CCN(c2ncc3ncc(=O)n(CCC#N)c3n2)CC1` the “activity, negative = inhibition” value was 1.63%. `COc1ccccc1-c1ccc2ncnc(NCc3cccnc3)c2c1` was tested, and the AC50 was 0.631 µM (active). `NNC(=O)c1ccc[n+](CCc2ccccc2)c1` showed an activity, negative = inhibition of -7.56% [at 11.4 µM]. For `O=C(c1csnn1)N1CCC2(CCN(Cc3nccs3)CC2)CC1`, the “activity, negative = inhibition” value was 19.9%. With `CCOC(=O)N1CCC(NC(=O)CSCc2cnn(-c3ccccc3)c2-n2cccc2)CC1` the AC50 was 12.6 µM (active). `O=C1C(O)=C(O)C(=O)C(O)=C1O` showed an activity, negative = inhibition of -16.8% [at 25.6 µM]. `Cc1noc(NC(=O)Nc2ccccc2F)c1C#N` was tested, and the “activity, negative = inhibition” value was -12.9% [at 11.4 µM]. In the case of `CC[C@]1(O)C[C@H]2CN(CCc3c([nH]c4ccccc34)[C@](C(=O)OC)(c3cc4c(cc3OC)N(C=O)[C@H]3[C@@](O)(C(=O)OC)[C@H](OC(C)=O)[C@@]5(CC)C=CCN6CC[C@]43[C@H]65)C2)C1`, the AC50 is reported as 3.98 µM (active). For `NCc1ccc(C(=O)O)cc1`, the activity, negative = inhibition was -14.2% [at 11.4 µM]. For `COC(=O)[C@@]1(Cc2ccc(F)cc2)[C@H]2c3cc(C(=O)N4CCCC4)n(Cc4cccc5ccccc45)c3C[C@H]2CN1C(=O)c1ccccc1`, the AC50 was 2 µM (active).
% is scaled to controls: 0 for no effect and ±100 for the full control effect.
